This is an account of results in PubChem BioAssay AID624405 (Broad Institute, 2012).

Out of some 1,900 compounds screened, about 250 (13%) were called active. About 4% were inconclusive and are not listed. Not all results are given here. Measured potencies and affinities stand elsewhere. Unmarked numbers belong to inactive results.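 Rule for the calls: active = fitted curve reaches 40% rescue activity at or below the top valid dose, in every test run; inconclusive = test runs disagree, some active and some inactive; inactive = every run misses the threshold or moves the wrong way.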

The assay is described as follows: suppressors of statin myotoxicity in myotubes, dose response, cell-based, C2C12 myotubes, ATP luminescence, cherry pick (AID 624405).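 Note: myotubes are challenged with simvastatin at 10 µM to lower ATP.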 The settings on record: C2C12 myotubes + simvastatin, 48 h, scaled: DMSO wells 0, geranylgeraniol wells 100; series mostly up to 19.5 µM; rescue activity (ATP increase): at the top concentration.
`O=C(CN1CCN(c2ccccn2)CC1)NCCc1ccccc1`: the “rescue activity (ATP increase)” value was 4.85%.

Take `CS(=O)(=O)N(CC(=O)NCc1ccccc1)C1CCCCC1`: the “rescue activity (ATP increase)” value is 0.866%. With `CSc1cc(-c2ccc(Cl)cc2)c(C(=O)NC(C)C)s1`, the “rescue activity (ATP increase)” value is 4.58%. The value for `COc1ccc(NC(=O)Nc2cccc3c2O[C@@H](CN(C)Cc2ccc(Oc4ccccc4)cc2)[C@@H](C)CN([C@H](C)CO)C3=O)cc1` was -21% [at 21 µM]; that for `COc1ccc(NC(=O)Nc2cccc3c2O[C@@H](CN(C)Cc2ccc(Oc4ccccc4)cc2)[C@@H](C)CN([C@@H](C)CO)C3=O)cc1` was -0.035%. The figure for `Cc1noc(C)c1NC(=O)Nc1cccc2c1O[C@@H](CN(C)Cc1ccc(-c3ccccc3)cc1)[C@H](C)CN([C@@H](C)CO)C2=O` is 8.68%; for `Cc1noc(C)c1NC(=O)Nc1cccc2c1O[C@H](CN(C)Cc1ccc(-c3ccccc3)cc1)[C@@H](C)CN([C@@H](C)CO)C2=O` it is -5.23%; for `C[C@@H]1CN([C@@H](C)CO)C(=O)c2cc(C#CC3CCCCC3)cnc2O[C@@H]1CN(C)C(=O)C1CCCCC1` it is -4.43%. The value for `CSc1nncn1/N=C/c1ccc2c(c1)OCO2` was -1.45%.

As for `COc1cccc(-c2cnc3c(c2)C(=O)N([C@H](C)CO)C[C@H](C)[C@H](CN(C)C(=O)Nc2cccc4ccccc24)O3)c1`, the “rescue activity (ATP increase)” value was 9.55%. The figure for `COc1cc(C(=O)Oc2cccc(C)c2)cc(OC)c1OC` is -10.8%; for `COc1cc(S(=O)(=O)N2CCN(C(=O)c3ccccc3F)CC2)c(OC)cc1NC(C)=O` it is 0.236%. As for `COc1ccc(CN2CCN(C(=O)c3cccs3)CC2)cc1Br`, the “rescue activity (ATP increase)” value is 28.6%. The value for `O=C(c1cccs1)N1CCN(C2CCN(Cc3ccccc3)CC2)CC1` was -9.46%. Take `Cc1ccc(S(=O)(=O)N2CCCSCC2)cc1`: the “rescue activity (ATP increase)” value is 10.4%. With `Cc1noc(N)c1C(=O)Nc1ccc(F)c(Cl)c1`, the “rescue activity (ATP increase)” value is 1.69%.

For `Cc1nnc(Sc2nc3c(c(=O)n(C)c(=O)n3C)n2Cc2ccccc2Cl)s1`, the “rescue activity (ATP increase)” value was -13.5%. The value for `O=C1CCCC2=C1C(c1cccs1)Nc1ccc3ncccc3c12` (stereo not given) was 24.9%. As to `CCCSc1nnc(CN2CCOCC2)n1C`, the “rescue activity (ATP increase)” value was -4.41%. The value for `CCCNC(=O)C(=O)c1cccn1-c1ccsc1C(=O)OC` was -13.7%; that for `CCOC(=O)c1ccc(NC(=O)N2CCCCC2)cc1` was -33.5%; that for `C[C@H](CO)N1C[C@H](C)[C@H](CN(C)C(=O)Nc2ccc3c(c2)OCO3)OCCCC[C@H](C)Oc2ccc(NS(=O)(=O)c3ccc(F)cc3)cc2C1=O` was 36.7%. The value for `Cc1ccc(CN2CCC(C(=O)NCCC(C)C)CC2)o1` was -12.4%; that for `COc1ccc(S(=O)(=O)Nc2cccc3c2O[C@H](CN(C)C(=O)Nc2ccc(F)cc2)[C@@H](C)CN([C@H](C)CO)C3=O)cc1` was 28.7%; that for `Cc1ccc(S(=O)(=O)N(C)C[C@@H]2Oc3c(NC(=O)Nc4ccccc4)cccc3C(=O)N([C@@H](C)CO)C[C@H]2C)cc1` was -16%. The value for `Cc1ccc(S(=O)(=O)N(C)C[C@H]2Oc3c(NC(=O)Nc4ccccc4)cccc3C(=O)N([C@@H](C)CO)C[C@@H]2C)cc1` was 14.2%; that for `COc1ccc(S(=O)(=O)Nc2cccc3c2O[C@@H](CN(C)C(=O)Nc2ccc(F)cc2)[C@@H](C)CN([C@@H](C)CO)C3=O)cc1` was 8.52%; that for `Cc1ccc(S(=O)(=O)N(C)C[C@H]2Oc3c(NC(=O)Nc4ccccc4)cccc3C(=O)N([C@H](C)CO)C[C@@H]2C)cc1` was -0.949%. On to `COc1ccc(S(=O)(=O)Nc2cccc3c2O[C@@H](CN(C)C(=O)Nc2ccc(F)cc2)[C@@H](C)CN([C@H](C)CO)C3=O)cc1`, for which the “rescue activity (ATP increase)” value was 13.7%. The value for `CN1C(=O)c2cc(NC(=O)c3ccc(F)c(F)c3)ccc2OC[C@H]2O[C@@H](CC(=O)Nc3ccc4c(c3)COC4)CC[C@@H]21` was 26% [at 10 µM]; that for `CCSc1nc2sc3c(c2c(=O)n1-c1ccc(OC)cc1)CCN(C)C3` was 40.1%. The value for `COCCNC(=O)c1nn(-c2cc(OC)cc(OC)c2)c(=O)c2ccccc12` was 0.939%; that for `COc1ccc(S(=O)(=O)N(CC(C)C)CC(C)C)c2cccnc12` was 9.83%; that for `Cc1cccc(NC(=O)COc2ccc3oc4c(c3c2)CCCC4)n1` was 31.6%. With `CO[C@H]1CC[C@@H]2CCOc3ccc(C#N)cc3C(=O)N(C)C[C@@H](OC)[C@@H](C)C(=O)N(C)C[C@H]1O2`, the “rescue activity (ATP increase)” value is 40.2%. The figure for `C[C@@H]1CN([C@H](C)CO)C(=O)c2cc(NS(=O)(=O)c3cccs3)ccc2O[C@@H](C)CCCCO[C@@H]1CN(C)Cc1ccc(C(F)(F)F)cc1` is -13.6%. The figure for `O=C(CSc1nnnn1-c1cccc2c1CCCC2)N1CCCCC1` is 5.11%.

`Cc1ccc(NC(=O)c2cccc(OCc3c(C)noc3C)c2)cc1`: the “rescue activity (ATP increase)” value was -87%.

Consider `COCCNC(=O)Nc1ccc2nc(-c3cccs3)c(-c3cccs3)nc2c1`, for which the “rescue activity (ATP increase)” value was -64.5%. The figure for `COc1ccc(NC(=O)CSc2nccc(C)n2)cc1` is 8.89%.
